# From PubChem BioAssay (NCI)
# This is part of a sample that, as a whole, favours compounds with a hit. Of some 83,000 tested, about 20% had one in any assay.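 Cell lines were cultured in 96-well plates, exposed to a single compound concentration, and assessed for percent growth 48 hours later.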 Values without a mark were called inactive. The source made the active and inactive calls. Rule for the calls: active = growth percent below 10; inactive = the rest.
# Tests used:
# Assay in all cases: NCI-60 one-dose screen, 48 h (100 = growth as untreated, 0 = no growth, -100 = all killed)
# Details in all cases: 10 µM unless noted
# HCT-15 colon = tested on: HCT-15 colon
# HT29 colon = tested on: HT29 colon
# SNB-75 CNS = tested on: SNB-75 CNS
# SNB-19 CNS = tested on: SNB-19 CNS
# U251 CNS = tested on: U251 CNS
# PC-3 prostate = tested on: PC-3 prostate
# SK-MEL-5 melanoma = tested on: SK-MEL-5 melanoma
# UACC-62 melanoma = tested on: UACC-62 melanoma
# LOX IMVI melanoma = tested on: LOX IMVI melanoma
# SK-MEL-28 melanoma = tested on: SK-MEL-28 melanoma
Compound,growth (HCT-15 colon),growth (HT29 colon),growth (SNB-75 CNS),growth (SNB-19 CNS),growth (U251 CNS),growth (PC-3 prostate),growth (SK-MEL-5 melanoma),growth (UACC-62 melanoma),growth (LOX IMVI melanoma),growth (SK-MEL-28 melanoma)
Nc1ccc(-c2ccncc2)cc1NC(=O)N1CCCC1,100%,72.9%,85%,106%,89.8%,91.2%,99.3%,91.7%,112%,96.1%
CCN(CC)CCOc1ccc(C(=O)/C=C\c2ccc(Cl)cc2Cl)cc1,2.05% (active),-19.6% (active),82.9%,56.7%,24.9%,23.3%,6.5% (active),-34.5% (active),-77.3% (active),32.5%
CCCC(=O)NC(c1ccc2c(c1)OCO2)c1cc(Cl)c2cccnc2c1O (stereo not given),30.9%,21.2%,6.73% (active),23.7%,17.3%,34.5%,37.5%,11%,23.4%,46.1%
COC(=O)[C@@]1(C)CC[C@]2(C)CC[C@]3(C)C4=CC=C5C(=CC(=O)C(O)=C5C)[C@]4(C)[C@@H](O)C[C@@]3(C)[C@@H]2C1,1.43% (active),31.1%,70.5%,22.9%,-10.1% (active),29.1%,60.7%,29.6%,-56.3% (active),-17.8% (active)
CN1C(=O)/C(=C/c2ccc(C(=O)Nc3ncc(Cc4cc(Cl)ccc4Cl)s3)cc2)SC1=S,49%,64%,63.1%,87.8%,82.7%,65.8%,67%,34.2%,41.7%,77%
Nc1nc(N(Cc2ccccc2)c2ccccc2)c2cn[nH]c2n1,49.8%,32.3%,56.8%,68.1%,42.6%,74.8%,44.6%,45.7%,53%,63.4%
CCOc1ncc([N+](=O)[O-])c(OCC)n1,104%,121%,97%,104%,109%,88.1%,99.9%,95.9%,101%,105%
Fc1cccc(-c2nc(-c3c[nH]c4ncccc34)cs2)c1,82.9% [100 µM],76% [100 µM],-14.1% [100 µM] (active),70.8% [100 µM],33.7% [100 µM],59.6% [100 µM],50.6% [100 µM],73.1% [100 µM],74.3% [100 µM],89.2% [100 µM]
CNCC[C@H](Oc1cccc2ccccc12)c1cccs1,101%,71.8%,61.5%,97.8%,85.3%,68.9%,93%,91.3%,74.1%,91.5%
Nc1nc(N)c2c(n1)NC(c1cccc(Nc3ccnc4cc(C(F)(F)F)ccc34)c1)CC(c1ccc3c(c1)OCO3)=N2 (stereo not given),37.4%,23.8%,78.7%,76.5%,56.4%,48.5%,66.4%,90.6%,65.7%,96.3%
S=c1ccnc[nH]1,103%,110%,120%,102%,102%,100%,109%,102%,96.5%,144%
C=CN(C(=O)N1CCN(c2cc3c(cc2F)c(=O)c(C(=O)O)cn3C2CC2)CC1)c1nc(-c2ccc(Cl)cc2)cs1,24.6%,40.2%,80%,59.5%,23.6%,40.3%,81.9%,60.3%,28.6%,62%
COc1ccc(C2CC(n3ccnc3)c3cc(OC)c(OC)c(OC)c32)cc1O (stereo not given),59.9%,102%,90.2%,93.7%,80.4%,60.7%,53.1%,65.5%,86.4%,78.3%
